One may read the inhibition as the change of the read-out against control, counted positive when it falls.

Experiment [1] addresses Serine/threonine-protein kinase MRCK alpha (Homo sapiens) (UniProt Q5VT25). To be noted: at 0.1 µM.
Experiment [2] shares this target. To be noted: at 1 µM.
Experiment [3] concerns the target Serine/threonine-protein kinase MRCK beta (Homo sapiens) (UniProt Q9Y5S2). The conditions noted are these: at 0.1 µM.
Experiment [4] shares this target. The conditions noted are these: at 1 µM.
Experiment [5] concerns the target Ribosomal protein S6 kinase alpha-5 (Homo sapiens) (UniProt O75582). To be noted: at 0.1 µM.
Experiment [6] shares this target. To be noted: at 1 µM.
Experiment [7] concerns the target Ribosomal protein S6 kinase alpha-4 (Homo sapiens) (UniProt O75676). The conditions noted are these: at 0.1 µM.
Experiment [8] shares this target. To be noted: at 1 µM.
Experiment [9] concerns the target Ribosomal protein S6 kinase beta-1 (Homo sapiens) (UniProt P23443). The conditions noted are these: at 0.1 µM.
Experiment [10] shares this target. To be noted: at 1 µM.
Experiment [11] addresses T1, 3-phosphoinositide-dependent protein kinase 1 (Homo sapiens) (UniProt O15530).
T1 sequence (whole entry): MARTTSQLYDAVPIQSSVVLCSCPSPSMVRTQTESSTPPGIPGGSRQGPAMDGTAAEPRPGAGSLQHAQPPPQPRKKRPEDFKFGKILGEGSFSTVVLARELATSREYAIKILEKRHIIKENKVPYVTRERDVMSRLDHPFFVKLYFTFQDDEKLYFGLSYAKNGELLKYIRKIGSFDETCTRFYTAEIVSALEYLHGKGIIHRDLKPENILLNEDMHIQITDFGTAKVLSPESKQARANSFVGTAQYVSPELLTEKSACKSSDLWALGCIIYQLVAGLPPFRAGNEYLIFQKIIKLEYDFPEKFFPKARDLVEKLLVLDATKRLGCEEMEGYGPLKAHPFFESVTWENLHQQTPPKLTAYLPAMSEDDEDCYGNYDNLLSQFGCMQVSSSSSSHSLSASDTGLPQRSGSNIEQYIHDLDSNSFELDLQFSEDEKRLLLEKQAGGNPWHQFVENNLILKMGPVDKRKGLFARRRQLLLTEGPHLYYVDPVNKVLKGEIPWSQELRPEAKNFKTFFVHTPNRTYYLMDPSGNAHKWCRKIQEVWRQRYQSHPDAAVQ
To be noted: at 0.1 µM.

Experiment [12] has as its target cAMP-dependent protein kinase catalytic subunit alpha (Homo sapiens) (UniProt P17612). The conditions noted are these: at 0.1 µM.
The target is the same in experiment [13]. The conditions noted are these: at 1 µM.
In experiment [14] the target is Protein kinase C alpha type (Homo sapiens) (UniProt P17252). To be noted: at 0.1 µM.
Experiment [15] has the same target. To be noted: at 1 µM.
In experiment [16] the target is Protein kinase C beta type (Homo sapiens) (UniProt P05771). To be noted: at 0.1 µM.
Chain of Protein kinase C beta type (Homo sapiens) (P05771 2-671 limits assumed): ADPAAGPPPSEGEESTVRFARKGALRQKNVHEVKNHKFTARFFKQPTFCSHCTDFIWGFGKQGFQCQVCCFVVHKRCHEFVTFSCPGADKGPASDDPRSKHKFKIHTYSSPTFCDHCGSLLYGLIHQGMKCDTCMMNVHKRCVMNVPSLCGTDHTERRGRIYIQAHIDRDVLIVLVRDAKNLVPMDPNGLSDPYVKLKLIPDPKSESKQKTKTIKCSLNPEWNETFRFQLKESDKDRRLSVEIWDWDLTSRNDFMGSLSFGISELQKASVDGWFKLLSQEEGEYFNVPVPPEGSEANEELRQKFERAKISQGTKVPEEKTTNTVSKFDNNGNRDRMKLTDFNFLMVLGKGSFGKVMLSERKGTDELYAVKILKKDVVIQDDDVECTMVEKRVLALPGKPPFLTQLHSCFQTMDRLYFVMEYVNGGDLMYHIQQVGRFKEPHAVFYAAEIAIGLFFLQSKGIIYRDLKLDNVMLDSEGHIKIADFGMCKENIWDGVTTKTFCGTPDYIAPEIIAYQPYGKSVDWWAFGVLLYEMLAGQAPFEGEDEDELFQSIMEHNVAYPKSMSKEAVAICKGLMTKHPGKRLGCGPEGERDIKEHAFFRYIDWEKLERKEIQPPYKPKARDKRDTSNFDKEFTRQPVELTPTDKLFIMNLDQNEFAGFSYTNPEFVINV
Experiment [17] shares this target. To be noted: at 1 µM.
Experiment [18] deals with Protein kinase C eta type (Homo sapiens) (UniProt P24723). To be noted: at 0.1 µM.
Chain of Protein kinase C eta type (Homo sapiens) (P24723 whole entry): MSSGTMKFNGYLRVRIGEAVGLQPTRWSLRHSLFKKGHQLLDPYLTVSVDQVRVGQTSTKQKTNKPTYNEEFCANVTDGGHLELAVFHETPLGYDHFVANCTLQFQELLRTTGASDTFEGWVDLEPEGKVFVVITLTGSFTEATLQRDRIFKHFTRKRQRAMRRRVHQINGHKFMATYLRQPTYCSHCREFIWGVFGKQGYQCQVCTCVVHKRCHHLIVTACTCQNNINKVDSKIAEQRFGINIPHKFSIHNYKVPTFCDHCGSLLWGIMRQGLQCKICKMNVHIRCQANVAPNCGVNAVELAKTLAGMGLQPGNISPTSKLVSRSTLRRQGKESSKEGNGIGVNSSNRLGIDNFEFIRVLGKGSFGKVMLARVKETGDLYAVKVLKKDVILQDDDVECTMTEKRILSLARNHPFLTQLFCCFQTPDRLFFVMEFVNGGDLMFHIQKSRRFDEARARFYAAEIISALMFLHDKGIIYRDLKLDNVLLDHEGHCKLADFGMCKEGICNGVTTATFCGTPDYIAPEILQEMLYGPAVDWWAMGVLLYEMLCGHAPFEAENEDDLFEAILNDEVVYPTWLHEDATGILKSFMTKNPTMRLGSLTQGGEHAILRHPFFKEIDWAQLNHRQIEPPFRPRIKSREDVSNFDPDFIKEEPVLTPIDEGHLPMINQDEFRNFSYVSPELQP
For experiment [19] the target is unchanged. The conditions noted are these: at 1 µM.
Experiment [20] has as its target Protein kinase C gamma type (Homo sapiens) (UniProt P05129). The conditions noted are these: at 0.1 µM.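 Further: values are mean percent inhibition of PKC gamma.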

Chain of Ribosomal protein S6 kinase beta-1 (Homo sapiens) (P23443 whole entry, looked up): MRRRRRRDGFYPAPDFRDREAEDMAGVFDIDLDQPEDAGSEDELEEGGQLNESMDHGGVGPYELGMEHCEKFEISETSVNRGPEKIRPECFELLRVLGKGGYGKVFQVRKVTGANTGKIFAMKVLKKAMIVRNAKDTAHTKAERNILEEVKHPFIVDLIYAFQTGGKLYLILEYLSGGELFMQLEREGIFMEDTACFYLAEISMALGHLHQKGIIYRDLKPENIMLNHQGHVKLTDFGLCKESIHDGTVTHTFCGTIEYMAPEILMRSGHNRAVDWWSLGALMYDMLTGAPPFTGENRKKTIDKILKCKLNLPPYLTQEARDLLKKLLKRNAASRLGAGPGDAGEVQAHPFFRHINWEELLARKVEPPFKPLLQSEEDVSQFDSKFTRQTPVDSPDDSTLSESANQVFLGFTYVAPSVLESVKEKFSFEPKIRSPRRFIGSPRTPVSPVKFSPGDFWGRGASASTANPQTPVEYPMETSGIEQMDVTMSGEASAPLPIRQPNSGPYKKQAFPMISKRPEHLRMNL
Chain of Serine/threonine-protein kinase MRCK alpha (Homo sapiens) (Q5VT25 whole entry): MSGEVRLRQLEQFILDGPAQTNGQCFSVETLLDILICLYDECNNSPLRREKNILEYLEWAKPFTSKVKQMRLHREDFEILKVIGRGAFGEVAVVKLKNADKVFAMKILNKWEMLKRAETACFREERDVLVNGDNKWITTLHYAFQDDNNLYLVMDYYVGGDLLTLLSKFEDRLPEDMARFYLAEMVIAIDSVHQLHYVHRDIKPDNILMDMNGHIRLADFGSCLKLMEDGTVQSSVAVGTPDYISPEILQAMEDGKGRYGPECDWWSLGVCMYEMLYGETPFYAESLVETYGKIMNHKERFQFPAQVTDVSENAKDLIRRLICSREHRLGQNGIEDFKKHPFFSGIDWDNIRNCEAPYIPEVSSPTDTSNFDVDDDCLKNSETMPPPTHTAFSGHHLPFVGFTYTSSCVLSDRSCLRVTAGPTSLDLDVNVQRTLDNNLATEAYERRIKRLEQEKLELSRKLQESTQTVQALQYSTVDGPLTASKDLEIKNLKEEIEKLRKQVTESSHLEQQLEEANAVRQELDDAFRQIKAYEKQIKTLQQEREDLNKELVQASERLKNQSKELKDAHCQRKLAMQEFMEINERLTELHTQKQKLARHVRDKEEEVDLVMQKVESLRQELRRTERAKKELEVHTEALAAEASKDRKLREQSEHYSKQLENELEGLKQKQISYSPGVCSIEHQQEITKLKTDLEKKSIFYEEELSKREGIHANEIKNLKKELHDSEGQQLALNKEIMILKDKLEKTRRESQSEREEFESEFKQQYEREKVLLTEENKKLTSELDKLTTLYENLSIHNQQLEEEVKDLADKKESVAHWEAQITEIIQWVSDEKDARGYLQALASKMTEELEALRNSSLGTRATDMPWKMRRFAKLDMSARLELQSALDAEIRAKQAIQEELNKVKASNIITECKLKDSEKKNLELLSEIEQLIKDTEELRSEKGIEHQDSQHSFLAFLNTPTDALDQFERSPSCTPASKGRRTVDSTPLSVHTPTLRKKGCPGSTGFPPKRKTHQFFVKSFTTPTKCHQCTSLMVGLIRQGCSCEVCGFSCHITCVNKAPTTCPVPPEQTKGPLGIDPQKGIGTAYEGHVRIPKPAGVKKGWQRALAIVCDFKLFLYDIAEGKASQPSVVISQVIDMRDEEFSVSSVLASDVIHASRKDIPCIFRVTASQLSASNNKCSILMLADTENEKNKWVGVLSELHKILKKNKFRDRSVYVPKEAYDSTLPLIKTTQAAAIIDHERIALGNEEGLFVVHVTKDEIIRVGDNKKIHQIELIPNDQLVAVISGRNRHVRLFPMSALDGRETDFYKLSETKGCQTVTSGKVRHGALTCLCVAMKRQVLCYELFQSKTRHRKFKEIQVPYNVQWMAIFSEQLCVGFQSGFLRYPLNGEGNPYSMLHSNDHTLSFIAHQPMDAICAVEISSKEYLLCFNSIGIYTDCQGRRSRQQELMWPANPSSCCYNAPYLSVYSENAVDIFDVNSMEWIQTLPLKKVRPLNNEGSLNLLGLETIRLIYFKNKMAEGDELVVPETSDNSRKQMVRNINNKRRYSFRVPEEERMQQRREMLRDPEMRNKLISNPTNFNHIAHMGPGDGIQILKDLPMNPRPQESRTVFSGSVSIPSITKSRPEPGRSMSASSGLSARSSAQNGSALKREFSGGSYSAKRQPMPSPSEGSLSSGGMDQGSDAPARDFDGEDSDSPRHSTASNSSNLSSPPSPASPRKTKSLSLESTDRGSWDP
Chain of Ribosomal protein S6 kinase alpha-4 (Homo sapiens) (O75676 whole entry, looked up): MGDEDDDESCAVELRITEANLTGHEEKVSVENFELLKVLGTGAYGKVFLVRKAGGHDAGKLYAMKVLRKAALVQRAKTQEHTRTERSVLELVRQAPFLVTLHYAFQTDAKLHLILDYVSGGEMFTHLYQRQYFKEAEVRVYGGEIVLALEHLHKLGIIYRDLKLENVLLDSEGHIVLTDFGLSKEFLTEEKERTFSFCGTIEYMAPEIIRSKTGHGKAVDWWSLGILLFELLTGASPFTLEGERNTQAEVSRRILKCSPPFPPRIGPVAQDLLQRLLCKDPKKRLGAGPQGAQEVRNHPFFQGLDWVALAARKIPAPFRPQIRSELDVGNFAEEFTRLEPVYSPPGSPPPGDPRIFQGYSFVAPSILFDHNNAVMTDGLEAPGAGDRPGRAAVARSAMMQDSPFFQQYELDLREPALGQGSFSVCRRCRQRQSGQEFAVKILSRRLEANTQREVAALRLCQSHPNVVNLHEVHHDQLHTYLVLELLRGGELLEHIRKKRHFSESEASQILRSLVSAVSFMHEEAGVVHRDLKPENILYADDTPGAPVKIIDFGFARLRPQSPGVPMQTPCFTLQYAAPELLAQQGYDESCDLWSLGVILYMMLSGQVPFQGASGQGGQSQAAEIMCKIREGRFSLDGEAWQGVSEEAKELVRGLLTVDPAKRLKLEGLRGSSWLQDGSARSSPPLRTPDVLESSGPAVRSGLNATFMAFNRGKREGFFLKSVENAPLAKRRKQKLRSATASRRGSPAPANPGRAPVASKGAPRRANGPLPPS

For the molecule `CN(C)CCOc1ccc(-c2nc(-c3ccncc3)c(-c3ccc4c(c3)CC/C4=N\O)[nH]2)cc1`, the inhibition in [1] is -0.58%; in experiment [2] it was 0.77%; in experiment [3] it was 0.46%; in [4], 0.41%; in [5] it was 3.39%; in experiment [6], 7.59%. Also, the inhibition in [7] amounted to 2.36%; in experiment [8], 4.48%; in experiment [9], 1.37%; in experiment [10] it was 1.71%; in experiment [11], 0.77%; in [12] it was 1.46%. The inhibition came to 4.29% in experiment [13]; 0.58% in experiment [14]; 1.61% in experiment [15]; 1.27% in experiment [16]; 11.9% in experiment [17]; 1.48% in experiment [18]. In addition, the values for the inhibition in experiment [19] and in [20] were 3.32% and 1.85%, respectively.
With `CC(C)COC(=O)c1ccc2c(c1)/C(=C/Nc1ccc(S(N)(=O)=O)cc1)C(=O)N2`, the inhibition in experiment [1] is 3.02%; in experiment [2] it was 6.98%; in [3] it was 3.62%; in experiment [4], 12.7%; in [5] it was 3.88%; in [6] it was 11.6%. Also, the inhibition in [7] was found to be 5.45%; in [8], 20.9%; in experiment [9], 3%; in [10], 18.1%; in experiment [11] it was 19.6%; in experiment [12], 6.49%. The inhibition is 11.8% in experiment [13]; 1.15% in experiment [14]; 7.21% in experiment [15]; 3.19% in experiment [16]; 5.57% in [17]; -1.68% in [18]. Besides, the figures for the inhibition in experiment [19] and in experiment [20] were 1.97% and -1.87%, respectively.
With `COC(=O)Nc1nc2ccc(Oc3ccc(NC(=O)Nc4cccc(Cl)c4)cc3)cc2[nH]1`, the inhibition in experiment [1] was -2.43%; in experiment [2] it was -0.92%; in experiment [3] it was -0.72%; in [4], -1.4%; in experiment [5], 0.39%; in experiment [6], -1.18%. Further, the inhibition in experiment [7] is 0.82%; in [8], -0.55%; in [9], 0.63%; in experiment [10], 0.82%; in experiment [11], -0.86%; in experiment [12], 2.12%. In addition, the inhibition in experiment [13] was 0.79%; in experiment [14], 0.15%; in experiment [15], -0.86%; in [16], -1.37%; in experiment [17], -5.17%; in [18], 0.84%. The inhibition is -0.24% in [19] and 0.84% in experiment [20].
On to `Cc1cccc2c1NC(=O)/C2=N\Nc1ccc(S(N)(=O)=O)cc1`, for which the inhibition is -1.02% in experiment [1]; -1.52% in experiment [2]; 1.33% in [3]; 2.51% in experiment [4]; 2.97% in [5]; 4.06% in experiment [6]. In addition, the inhibition stood at 1.89% in experiment [7]; 3.82% in experiment [8]; 1.66% in experiment [9]; 2.26% in experiment [10]; 2.44% in experiment [11]; 1.54% in experiment [12]. Besides, the inhibition is 2.59% in experiment [13]; 0.55% in [14]; 5.16% in [15]; 0.49% in experiment [16]; -1.37% in experiment [17]; 4.66% in [18]. The inhibition is 3.34% in experiment [19] and -3% in experiment [20].
Regarding `N#Cc1c(NC(=O)c2ccc(F)cc2)sc2c1CCCC2`, the inhibition in experiment [1] is 0.16%; in experiment [2], -0.05%; in experiment [3] it was -0.27%; in experiment [4] it was 1.57%; in experiment [5] it was 1.16%; in experiment [6], 2.08%. Besides, the inhibition in [7] is 0.1%; in [8] it was 2.25%; in experiment [9], -0.29%; in [10], 0.86%; in experiment [11], 0.85%; in experiment [12], 1.5%. The inhibition in experiment [13] is 2.64%; in [14], 0.43%; in [15], -0.26%; in [16] it was -1.4%; in experiment [17], 2.12%; in experiment [18], 3.5%. In addition, the inhibition in [19] is 2.09%; in experiment [20], 0.54%.
For the molecule `CC(C)(CO)CNC(=O)c1ccc2c(c1)/C(=N/Nc1ccc(S(N)(=O)=O)cc1)C(=O)N2`, the inhibition in experiment [1] was -0.66%; in experiment [2], -2.01%; in experiment [3], 0.21%; in experiment [4], 1.07%; in [5] it was 0.88%; in experiment [6] it was 0.97%. The inhibition was 1.15% in experiment [7]; 6.02% in [8]; -0.13% in experiment [9]; 2.2% in experiment [10]; 13.1% in [11]; 0.87% in experiment [12]. The inhibition in experiment [13] was 1.58%; in experiment [14], -0.39%; in [15] it was 0.27%; in experiment [16] it was -0.69%; in experiment [17], 0.02%; in [18], 2.86%. The values for the inhibition in experiment [19] and in experiment [20] were -0.08% and 1.72%, respectively.
For `Nc1ncc(-c2cccc(S(N)(=O)=O)c2)c2scc(-c3ccc(F)c(Cl)c3)c12`, the inhibition in experiment [1] was -3.16%; in experiment [2], 7.9%; in experiment [3], 0.86%; in experiment [4], 0.71%; in [5], 2.3%; in [6], 0.77%. Besides, the inhibition amounted to 3.08% in [7]; 2.86% in [8]; 1.63% in experiment [9]; 0.72% in experiment [10]; 1.01% in experiment [11]; 3.02% in experiment [12]. In addition, the inhibition in [13] is 3.59%; in experiment [14] it was -0.67%; in experiment [15], 2.74%; in experiment [16] it was -0.08%; in experiment [17], 0.9%; in experiment [18] it was 4.76%. Further, the values for the inhibition in experiment [19] and in experiment [20] were 6.59% and -0.92%, respectively.
